Screening results: PubChem BioAssay, National Center for Advancing Translational Sciences (NCATS)
MCF10A rereplic: inducers of DNA re-replication in MCF 10A breast cells; hit rate 2.9% among 350,000; MCF 10A DNA re-replication, Hoechst nuclear intensity, 48 h; Potency, µM (titrated, usually from 46.1 µM), actives largely listed as activators; also: nearly all actives have a fitted effect of over 50% in size
SW480 rereplic: DNA re-replication induction in SW480 cells. SW480 DNA re-replication, Hoechst DNA content imaging, 48 h. Potency, µM (series often up to 46.1 µM), usual class: activators. hit rate 1.8% among 340,000; also: nearly all actives have a fitted effect of over 55% in size
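SW480 cells exposed to compounds for 48 hr at 37 C, 5% CO2, then Hoechst-stained 40 min. Nuclear DNA content imaged by fluorescence scanning (405 nm excitation, 500-530 nm emission); re-replication scored as increased high-intensity nuclei.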
RORgamma inh: inhibitors of mouse ROR gamma transcriptional activity | AID 2551 | Drosophila S2 Gal4-RORgamma UAS-luciferase reporter, 20 h | Potency, µM (doses to about 53.6 µM), most hits filed as inhibitors | P51450 | hit rate 5.4% among 310,000; also: nearly all actives have a fitted effect of over 60% in size
Target sequence (P51450 whole entry, looked up, the tested form may be a part): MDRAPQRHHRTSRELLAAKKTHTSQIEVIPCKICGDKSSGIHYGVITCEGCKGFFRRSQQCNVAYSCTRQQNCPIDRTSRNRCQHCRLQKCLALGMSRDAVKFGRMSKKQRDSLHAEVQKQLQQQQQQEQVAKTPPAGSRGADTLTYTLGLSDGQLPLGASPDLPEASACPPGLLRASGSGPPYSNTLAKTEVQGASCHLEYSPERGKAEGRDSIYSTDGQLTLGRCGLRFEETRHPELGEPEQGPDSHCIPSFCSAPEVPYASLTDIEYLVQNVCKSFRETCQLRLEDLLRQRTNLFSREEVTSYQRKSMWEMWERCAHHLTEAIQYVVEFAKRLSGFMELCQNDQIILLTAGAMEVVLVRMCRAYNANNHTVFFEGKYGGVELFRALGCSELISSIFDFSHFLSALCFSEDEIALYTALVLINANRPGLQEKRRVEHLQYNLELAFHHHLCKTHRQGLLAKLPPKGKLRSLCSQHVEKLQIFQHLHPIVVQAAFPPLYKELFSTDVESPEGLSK
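A Gal4/UAS one-hybrid system in insect cells: metallothionein-promoter Gal4–ROR gamma fusion plus Photinus luciferase reporter. Copper sulfate 700 uM final, 20 hr ambient incubation, luminescent detection after 10 min with reagent.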
ELG1 repair inh: ELG1-dependent DNA repair inhibition. HEK293T ELG1-luciferase reporter, luminescence, 16 h; DNA damage induced by 5-fluorouridine. Potency, µM (highest dose often 46.1 µM), most hits filed as inhibitors. hit rate 2.3% among 330,000; also: nearly all actives have a fitted effect of over 55% in size
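DMSO vehicle served as the neutral condition. Each well held 2,000 cells given 5-fluorouridine plus compound; after 16 hr at 37 °C/5% CO2, ONE-Glo was added and luciferase measured 30 min later.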
VP16 counter: Gal4-VP16 reporter inhibition counter-screen | AID 2546 | Potency, µM (highest dose often 53.6 µM), usual class: inhibitors | Drosophila S2 Gal4-VP16 UAS-luciferase, luminescence, 20 h | hit rate 3.5% among 310,000;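 also: Gal4-VP16 expression switched on by copper sulfate through the metallothionein promoter; nearly all actives have a fitted effect of over 50% in size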
A number is an active result; [ ] = dose if it differs, or a comment. Most compounds without a hit are left out; they make up all but 10% or so of the library. Calls follow the shape of the dose curve; as a rule, active = well fitted curve in the direction sought with a large enough effect; inconclusive = small, poorly fitted or top-dose-only effect, or another doubt; inactive = no such curve, though single readings can be large; an effect the other way counts as inactive or inconclusive.

Screening Cc1cccc(C(=O)Nc2nnc(-c3ccco3)o2)c1 returned MCF10A rereplic inactive, SW480 rereplic inactive, RORgamma inh 0.501µM, ELG1 repair inh inactive and VP16 counter 0.631µM.
`C/C(=N\NC(=O)c1cccc([N+](=O)[O-])c1)c1ccncc1` gave MCF10A rereplic inactive[9.22 µM], SW480 rereplic inactive, RORgamma inh inactive, ELG1 repair inh inactive and VP16 counter inactive.
For CCc1nn(C)c(-c2n[nH]c(=S)n2N)c1Cl the results were MCF10A rereplic inactive, SW480 rereplic inactive[9.22 µM], RORgamma inh inactive, ELG1 repair inh inactive and VP16 counter inactive.
Screening CCOC(=O)c1ccc(-n2ccnc2)c(NC(=O)c2ccc(C(C)(C)C)cc2)c1 returned MCF10A rereplic inconclusive, SW480 rereplic 13µM, RORgamma inh inactive, ELG1 repair inh inconclusive and VP16 counter inactive.
Screening CCC1=Nc2cc(C(=O)NCc3ccco3)ccc2Sc2ccc(C)cc21 returned MCF10A rereplic 1.46µM, SW480 rereplic 1.03µM, RORgamma inh inactive[10 µM], ELG1 repair inh inactive and VP16 counter inactive.
`O=C1CCC(=O)N1CO` gave MCF10A rereplic inactive, SW480 rereplic inactive, RORgamma inh inactive and VP16 counter inactive.
Screening Cc1ccc(NC(=O)CCCCCN2C(=O)[C@@H]3Cc4ccccc4CN3C2=O)c(C)c1 returned MCF10A rereplic inactive, SW480 rereplic inconclusive, RORgamma inh inactive, ELG1 repair inh inactive and VP16 counter inactive.
Screening COc1ccc(-c2n[nH]c(C)c2-c2ccc(Cl)cc2)c(O)c1 returned MCF10A rereplic inconclusive, SW480 rereplic inactive, RORgamma inh 4µM, ELG1 repair inh inactive and VP16 counter 7.1µM.
`COC(=O)c1sc(N)c(C(=O)OC)c1COC(=O)C1CC(=O)N(Cc2ccco2)C1` (stereo unspecified) gave MCF10A rereplic inactive, SW480 rereplic inactive, RORgamma inh inactive, ELG1 repair inh 8.2µM and VP16 counter inactive.
Cc1nc2cc(-c3ccc(Cl)cc3)nn2c(NCCN(C)C)c1C was read as MCF10A rereplic inconclusive, SW480 rereplic inconclusive, RORgamma inh 1.3µM, ELG1 repair inh inconclusive and VP16 counter 5.6µM.
`CCOC(=O)c1c(NC(=O)CN2C(=O)NC(C)(c3ccccc3)C2=O)sc(C)c1C` (stereo unspecified) gave MCF10A rereplic 10µM, SW480 rereplic inconclusive, RORgamma inh inactive, ELG1 repair inh inconclusive and VP16 counter inactive.
`Cc1ccc(NS(=O)(=O)c2ccc(Cl)c(NC(=S)NC(=O)C3CCCCC3)c2)cc1Cl` gave MCF10A rereplic 8.2µM, SW480 rereplic inactive, RORgamma inh inconclusive, ELG1 repair inh inactive and VP16 counter inconclusive.
`Cc1ccnc(NC(=O)c2sc3ccccc3c2Cl)c1` gave MCF10A rereplic inactive, SW480 rereplic inactive, RORgamma inh 0.28µM, ELG1 repair inh inconclusive and VP16 counter 1.4µM.
For COc1ccc(-c2nc3ccccc3c(=O)n2N)cc1 the results were MCF10A rereplic inactive, SW480 rereplic inactive, RORgamma inh inactive, ELG1 repair inh inactive and VP16 counter inactive.
Screening Cc1cc(Cl)ccc1NC(=S)NCc1ccc(Cl)cc1 returned MCF10A rereplic inconclusive, SW480 rereplic inactive[9.22 µM], RORgamma inh 2.8µM, ELG1 repair inh inactive and VP16 counter inactive[0.365 µM].
For Cc1ccc(S(=O)(=O)CCC(=O)N2CCN(c3ccccc3O)CC2)cc1 the results were MCF10A rereplic inconclusive, SW480 rereplic 9.2µM and ELG1 repair inh inactive.
For Cc1[nH]c(C)c(S(=O)(=O)N2CCN(c3ccccc3F)CC2)c1C(=O)N1CCCC1 the results were MCF10A rereplic inactive, SW480 rereplic inactive, RORgamma inh inactive, ELG1 repair inh inactive and VP16 counter inactive.
Screening CCc1cccc(C)c1NC(=O)COC(=O)c1c2c(nc3ccccc13)/C(=C\c1cccs1)CCC2 returned MCF10A rereplic 10.3µM, SW480 rereplic 18.4µM, RORgamma inh inconclusive, ELG1 repair inh 14.6µM and VP16 counter inactive.
`CC(C)(C)c1ccc2c(c1)OC(C(=O)N/N=C\c1ccncc1)CO2` (stereo unspecified) gave MCF10A rereplic inactive, SW480 rereplic inactive, RORgamma inh inactive, ELG1 repair inh 15µM and VP16 counter inconclusive.
Screening COC(=O)c1sccc1NC(=O)Nc1ccc(C(C)=O)cc1 returned MCF10A rereplic inactive, SW480 rereplic inactive, RORgamma inh inconclusive, ELG1 repair inh inconclusive and VP16 counter inactive.
`COc1cccc(/C=C/C(=O)c2ccc(NS(=O)(=O)c3ccc(C)cc3)cc2)c1` gave MCF10A rereplic 5.8µM, SW480 rereplic inconclusive, RORgamma inh inactive[10 µM], ELG1 repair inh inconclusive and VP16 counter inconclusive.
Cc1ccc(S(=O)(=O)N2CCOCC2)cc1NC(=O)CNCc1ccc(Cl)cc1Cl was read as MCF10A rereplic inactive, SW480 rereplic inactive and ELG1 repair inh 23µM.
CCOC(=O)C1=C(CSc2nc(-c3ccccc3)ccc2C#N)OC(N)=C(C#N)C1c1ccc(OC)cc1 (stereo unspecified) was read as MCF10A rereplic 16µM, SW480 rereplic inconclusive, RORgamma inh inactive, ELG1 repair inh inconclusive and VP16 counter inactive.
Screening O=C(NC(=S)Nc1ccccc1Br)c1ccc2c(c1)OCO2 returned MCF10A rereplic inactive, SW480 rereplic inactive, RORgamma inh 4.47µM, ELG1 repair inh inconclusive and VP16 counter 8.91µM.
Screening CCCc1ccc(OC(=O)c2ccc(O)cc2Cl)cc1 returned MCF10A rereplic inconclusive, SW480 rereplic inactive, RORgamma inh 0.89µM, ELG1 repair inh inconclusive and VP16 counter 4µM.
`C#CCn1cc(/C=C2\NC(=O)NC2=O)c2ccccc21` gave MCF10A rereplic inconclusive, SW480 rereplic inactive, RORgamma inh inactive, ELG1 repair inh inactive and VP16 counter inactive.
For CCOc1ccccc1NC(=O)/C=C/c1ccccc1[N+](=O)[O-] the results were MCF10A rereplic inactive, SW480 rereplic inactive, RORgamma inh inactive[10 µM], ELG1 repair inh inactive and VP16 counter inactive.
For CC(C)(C)c1ccc(-c2nc3[nH]c(=O)cc(NC(=O)c4ccco4)n3n2)cc1 the results were MCF10A rereplic inactive, SW480 rereplic inactive, RORgamma inh inconclusive, ELG1 repair inh inconclusive and VP16 counter inactive.
For CS(=O)(=O)N1CCN(c2nnc(-c3ccccc3)c3ccccc23)CC1 the results were MCF10A rereplic inactive, SW480 rereplic inactive, RORgamma inh inactive, ELG1 repair inh inactive and VP16 counter inactive.
For CCCCCCCCCCCCCCCC(=O)OC[C@H](O)[C@H]1OC[C@@H](O)[C@@H]1O the results were MCF10A rereplic inactive, SW480 rereplic inactive, RORgamma inh inactive and VP16 counter inactive.
For Cc1ccc(S(=O)(=O)N[C@H](C(=O)NCC2CCC(C(=O)O)CC2)C(C)C)cc1 (stereo partly specified) the results were MCF10A rereplic inactive, SW480 rereplic inactive, RORgamma inh inactive, ELG1 repair inh inactive and VP16 counter inactive.
`CCN(c1cccc(C)c1)C1C(=O)c2ccccc2N1C(C)=O` (stereo unspecified) gave MCF10A rereplic inactive, SW480 rereplic inactive, RORgamma inh inactive, ELG1 repair inh inactive and VP16 counter inactive.
For O=[N+]([O-])/C=C/c1cn(Cc2ccc(Cl)cc2)c2ccccc12 the results were MCF10A rereplic 5.8µM, SW480 rereplic inconclusive, RORgamma inh inconclusive, ELG1 repair inh inactive and VP16 counter inconclusive.
